# According to PubChem BioAssay AID686979 (National Center for Advancing Translational Sciences (NCATS), 2013):
# “And” between values parts separate entries of the source, which are not always exact repeats. Equal entries are not always repeated. Out of some 420,000 compounds screened, about 50,000 (12%) were called active. Inconclusive results (about 26%) are left out. For the sample, actives were picked, then their nearest neighbours and some compounds at random. Unmarked numbers belong to inactive results. The call rests on the fitted dose curve; in most records, active means well fitted inhibition curve with a large enough effect; inconclusive means small, poorly fitted or top-dose-only effect; inactive means flat fitted curve, though single readings scatter.
# Experiment: qHTS for Inhibitors of human tyrosyl-DNA phosphodiesterase 1 (TDP1): qHTS in cells in presence of CPT; further: nearly all actives have a fitted effect of over 55% in size
# Conditions: chicken DT40 Tdp1-/-;hTDP1 cells + 20 nM CPT, ATP luminescence, 48 h; series mostly up to 46.2 µM; activity change, negative = growth inhibition: at the top concentration
# Method in brief: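 Cell growth measured by CellTiter-Glo luminescence after a minimum 48 h, 37 C compound exposure with 20 nM CPT in Tdp1-knockout DT40 cells stably expressing hTDP1, seeded 400/well; qHTS titration format.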
# On the % scale 0 is the no-effect control and ±100 the full control effect; potency means the concentration at half of the fitted maximal effect.
Structure (SMILES),"activity change, negative = growth inhibition",Potency
Cc1ccc(C(=O)NNC(=O)c2ccc3c(c2)OCCO3)cc1,0.534%,–
O=C(CSc1ccc2nnc(-c3ccccc3)n2n1)N1CCCc2ccccc21,4.03%,–
O=C(Nc1ccccc1Cl)c1ccc2nsnc2c1,5.44%,–
COc1cc(NC(=O)c2cncc(-c3ccc(C#N)cc3)c2)cc(C(=O)Nc2cccc(C(F)(F)F)c2)c1,–,8.2 µM (active) and 16.4 µM (active)
COC(=O)c1c(C)oc(C)c1S(=O)(=O)NCc1ccc(Cl)cc1,-20.3%,–
Cc1ccc(SCC(=O)Nc2ccc3c(c2)OCCO3)cc1,0.128%,–
CN1OC[C@@H]2CN(C(=O)C(C)(C)C)[C@H](c3ccc(-n4ccnc4)cc3)C[C@@H]21,-11.7%,–
O=C(C(=O)N1CCc2ccccc2C1)c1c[nH]c2ccccc12,-0.41%,–
COc1ccc(C2(O)C(=O)Nc3ccccc32)cc1 (stereo not given),5.89%,–
CCc1ccc(CNCc2c(C(=O)O)n(Cc3ccc(F)cc3Cl)c3cc(OC)ccc23)cc1,–,11.6 µM (active)
CCOC(=O)C1CCCN(C(=O)c2cncc(Br)c2)C1 (stereo not given),-10.2%,–
FC(F)(F)c1cccc(-c2cn[nH]c2C2CCCN(Cc3cccn3-c3ccccn3)C2)c1 (stereo not given),-7.96% [at 9.04 µM],–
Cc1ccc(Cl)cc1NC(=O)CCC(=O)N1CC(C)Sc2ccccc21 (stereo not given),–,23.1 µM (active)
COc1ccc(C)cc1NC(=O)CN(C)S(=O)(=O)c1ccc2c(c1)n(C)c(=O)c(=O)n2C,-8.72%,–
O=C(Cc1ccc(Br)cc1)NCCN1CCOCC1,17.8%,–
CC(=O)Nc1ccc(NC(=O)CSc2ncnc3c2cnn3Cc2ccccc2)cc1,3.41%,–
CCCCCC(=O)Nc1ccc(-c2cn3cccnc3n2)cc1,-3.88%,–
CCOC(=O)C1=CC[C@@H](c2ccccc2)N(S(=O)(=O)c2ccc(C)cc2)[C@H]1c1cccc(OC)c1,–,23.1 µM (active)
CN(CC(=O)Nc1ccc(C(N)=O)cc1)S(=O)(=O)c1ccc2c(c1)OCCO2,-20.2%,–
Cc1c(C(=O)N/N=C/c2ccccc2)[nH]c2c([N+](=O)[O-])cccc12,–,0.651 µM (active)
CCOc1ccc(NC(=O)CN(C)C(=O)COc2cccc(CC)c2)cc1OCC,-24.3%,–
CCOC(=O)/C=C/C(=O)OCC(=O)NC(c1ccccc1)c1ccccc1,–,5.8 µM (active)
O=C(CSc1nc(Nc2ccccc2)nc(N2CCOCC2)n1)Nc1cc(Cl)ccc1O,–,25.9 µM (active)
CCOC(=O)C1CCN(C(=O)Nc2cccc(OC)c2)CC1,2.86%,–
Cc1cc(C)nc(NC(=O)c2cccc([N+](=O)[O-])c2)c1,0.531%,–

Structure (SMILES),"activity change, negative = growth inhibition",Potency
COc1ccc(Cn2ccn(Cc3cccc(OC)c3)c(=O)c2=O)cc1,-27%,–
C=CCO/N=C(\C)c1c(O)c(C)c(-c2ccccc2)n(-c2ccccc2)c1=O,-8.1%,–
Cc1cccc(C(=O)N2CCC(c3nc4ccccc4s3)CC2)c1,-8.8%,–
Cc1cn(C)c(CC(=O)NCc2ccc(Cl)cc2)c1C(=O)O,2.47%,–
Cc1ccc(-n2c(SCC(=O)Nc3ncc(Cl)cc3Cl)nc3ccccc32)cc1,–,14.6 µM (active)
Cc1nonc1NC(=O)c1oc2ccccc2c1C,-11%,–
COc1ccc(NC(=O)CCC(=O)Nc2cc(OC)c(NC(=O)c3ccco3)cc2OC)c(OC)c1,-26.9%,–
Cc1cccc(N(C(=O)Cn2nnc(-c3ccc(C)o3)n2)C(C(=O)NC2CCCC2)c2ccncc2)c1 (stereo not given),-14.6%,–
O=C(Cn1c(-c2cscn2)nc2ccccc21)Nc1ccc(Cl)cc1,–,5.8 µM (active)
C=CC1=C(C(=O)O)N2C(=O)[C@@H](NC(=O)/C(=N\OCC(=O)O)c3csc(N)n3)[C@H]2SC1,-9.22%,–
COc1cc2[nH]c(=O)n(Cc3ccc(C(=O)NC4CCN(Cc5ccccc5)CC4)cc3)c(=O)c2cc1OC,-25.7%,–
CNc1cncc(-c2cccc(C(=O)N3CCOCC3)c2)n1,-12.1%,–
CCOc1ccccc1N(CC(=O)Nc1ccccc1C(=O)OC)S(C)(=O)=O,-2.34%,–
CC[C@]12c3[nH]c4ccc(Cl)cc4c3CCN1C(=O)[C@@H](CC(=O)NCCCOC)C[C@@H]2C(=O)N1CCN(C(=O)C2CC2)CC1,-25.7%,–
Cc1ccc(S(=O)(=O)N2C[C@@H]3CCCC[C@@H]3[C@@H](C)[C@H]2c2cn(Cc3ccccc3)c3ccc(F)cc23)cc1,–,6.51 µM (active)
CCCn1c(C(C)Nc2nc(-c3ccc(C)cc3)cs2)nc2cc(Cl)c(N3CCCCC3)cc21 (stereo not given),-17.2%,–
COCCCNc1nc2c(-c3cccc(C)c3)nnn2c2ccc(Cl)cc12,–,11.6 µM (active)
CCOC(=O)C1=C(CN2CCc3ccccc32)NC(=O)NC1c1cc(C)ccc1C (stereo not given),–,17.8 µM (active)
Cc1cccc(C(=O)OC(C)C(=O)NC2CCCc3ccccc32)c1O (stereo not given),4.8%,–
CCc1nc2cccnc2n1-c1ccc(C(=O)O)cc1,3.09%,–
COc1ccc(NC(=O)CSc2nccn2Cc2ccc3c(c2)OCO3)cc1,-24%,–
CC(C)C(=O)Nc1nnc(Sc2ccc(N(C)C)cc2)s1,-0.75%,–
COc1ccc(NS(=O)(=O)c2ccc(N3CCN(CCO)CC3)c([N+](=O)[O-])c2)cc1,–,9.2 µM (active)
COc1ccc(S(=O)(=O)NCCSc2nnnn2-c2ccccc2)cc1,-21.7%,–
CCOC(=O)C1CCN(C(=O)Nc2ccc(C)c(Cl)c2)CC1,-1.03%,–
